Measured values from PubChem BioAssay AID1259343 (VanderVen Lab, College of Veterinary Medicine, Cornell …, 2017).
The whole screen tested about 6,200 compounds, of which about 2,900 (47%) were called active. Rule as the data show it: active = inhibition above about 50%; inactive = the rest. So high a share suggests a set chosen from earlier hits. This is one part of the list.

Assay: Mycobacterium tuberculosis growth inhibition, primary screen (AID 1259343)
Conditions: inhibition: at 10 µM, active compounds read high; outcome: 10 uM

SMILES | inhibition
Fc1ccc(COc2ccc(-c3nnco3)cc2)c(Cl)c1 | 55.8% (active)
O=C1/C(=C/c2csnn2)CCOc2cc(Br)ccc21 | 32.8% (inactive)
O=C1c2ccccc2-c2nc3nonc3nc21 | 103% (active)
CC(=O)Nc1cccc(CNc2ccc(Br)cn2)c1 | 2.55% (inactive)
Cc1cc(N2CCNCC2)nc(-c2ccc(C(F)(F)F)cc2)n1 | 82% (active)
O=C(CCl)Nc1cc2c(cc1Br)OCCO2 | 94.1% (active)
CCCCCCCCON1C(=O)C2C3C=CC(O3)C2C1=O (stereo not drawn) | 8.42% (inactive)
CN(C)CCCOc1ccc(-c2nnc3ccc(-c4cccc(Oc5ccccc5)c4)cn23)cc1 | 66.5% (active)
O=C1OCC(CO)(CO)N=C1NNc1ccc(I)cc1 | 36.3% (inactive)
Cc1ccccc1OCC(=O)N1CCOC(COc2cccc(C(F)(F)F)c2)C1 (stereo not drawn) | 6.21% (inactive)
CN(CCC(O)c1ccccc1)C(=O)c1cc(COc2cccc3cnccc23)on1 (stereo not drawn) | 48.2% (inactive)
Cc1nc(-n2nc(C3CC3)cc2NC(=O)c2ccc(F)cc2)[nH]c(=O)c1C | 101% (active)
CCc1c(C)nc(-n2nc(C)cc2NC(=O)c2ccccc2)[nH]c1=O | -16.5% (inactive)
Cc1ccc(-c2cc(C(F)F)nc(S(C)(=O)=O)n2)cc1 | 90.4% (active)
CC1=NOC(Cc2ccccc2)C(=O)N1Cc1ccc(C)cc1 (stereo not drawn) | 30.2% (inactive)
FC(F)(F)c1ccnn1-c1nc(-c2ccc(Br)cc2)cs1 | 16.4% (inactive)
C/C(=C\c1ccccc1)C1Nc2ccccc2C(=O)N1C (stereo not drawn) | 48.1% (inactive)
N#Cc1ccc(CN2CC=C(c3ccc(O)cc3)CC2)c(F)c1 | -43% (inactive)
CC(C)c1cc(C(=O)NCc2nc(Cc3cccs3)no2)n(C)n1 | 13.7% (inactive)
Cc1ccc(C)c(C(C)CNC(=O)c2cnccn2)c1 (stereo not drawn) | 21.5% (inactive)
O=C1C2=C(Nc3ccccc3S(=O)(=O)C2c2ccc(Cl)cc2)c2ccccc21 (stereo not drawn) | 66.7% (active)
FC(F)(F)c1cc(-c2ccco2)nc2c1cnn2Cc1cccnc1 | 37% (inactive)
CN(C)CCNc1c2c(c(C#N)c3nc4ccccc4n13)CCCC2 | 20% (inactive)
O=S(=O)(Nc1ccc(Cl)cc1)c1ccc(Cl)s1 | -18.5% (inactive)
CC(=O)N1CCN(CC(=O)Nc2nc3ccc(F)cc3s2)CC1 | 15.5% (inactive)
COc1ccc(NC(=S)Nc2ccc(OC(F)F)cc2)cn1 | 36.5% (inactive)

SMILES | inhibition
CC(NCc1ccco1)c1nnc(-c2ccc(F)cc2)o1 (stereo not drawn) | 25.6% (inactive)
Clc1cc2c(c(CSc3nnc(-c4ccco4)o3)c1)OCOC2 | 86.3% (active)
CCOC(=O)c1ccc(NC(=O)c2cc3cc([N+](=O)[O-])ccc3oc2=N)cc1 | 62.9% (active)
Cc1cc(NC(=O)CSc2ccc(-c3ccc(C)c(C)c3)nn2)no1 | 33.5% (inactive)
Fc1ccccc1-c1nnn(Cc2ccc3c(c2)OCO3)n1 | 48.7% (inactive)
COCCn1c(SC(C)C)nc2ccc(Br)cc2c1=O | -18.7% (inactive)
CC(Cc1ccccc1F)NCc1noc(-c2ccc3c(c2)OCO3)n1 (stereo not drawn) | 59.5% (active)
CCSc1ncc(CN2CCN(c3nc4ccccc4o3)CC2)cn1 | 95.3% (active)
O=C(Nc1ccc(-c2ccco2)cc1)C1CCCN(C(=O)CCN2CCCO2)C1 (stereo not drawn) | 82.8% (active)
COc1cc(C=Cc2ccc3ccccc3n2)cc(Br)c1O | 73.5% (active)
CC(NC(=O)C1CC(c2cccc(F)c2)=NO1)c1ccc(F)cc1F (stereo not drawn) | 84.1% (active)
Cc1ccc(Nc2nc(N3CCN(Cc4ccccc4)CC3)nc3nccnc23)cc1Cl | 19.4% (inactive)
CC(=O)/C(=N/Nc1ccccc1[N+](=O)[O-])Oc1ccc(Br)cc1 | -28.4% (inactive)
Cc1cc(C2=NNC(=NCc3ccc4c(c3)OCO4)SC2)c(C)n1Cc1ccco1 | -5.02% (inactive)
CCOC(=O)c1nn(-c2ccccc2)c(=O)c2c(NC(=O)CCCCl)scc12 | 61.2% (active)
CC(C)c1ccc(Nc2nccc3c2ncn3Cc2ccccc2)cc1 | 73% (active)
CCOc1ccc(CSc2n[nH]c(-c3ccccn3)n2)nc1 | 99.6% (active)
O=C(/C=C/c1ccc(O)cc1)c1ccccc1O | 47.6% (inactive)
Ic1ccc(Nc2nc3nonc3nc2NCc2ccco2)cc1 | 101% (active)
O=C(NCc1ccccc1F)c1cccc(COCC(F)(F)C(F)F)c1 | 68.7% (active)
O=C(CCl)N1CCCc2cc([N+](=O)[O-])ccc21 | 102% (active)
O=C(Nc1ccnn1C1CCCCC1)c1c(O)cc(F)cc1F | 29.4% (inactive)
CC(Cc1n[nH]c(=S)o1)c1ccccc1 (stereo not drawn) | 36.9% (inactive)
O=C(NCc1ccc(Oc2ccc(F)cc2)cc1)C1CC=CCC1 (stereo not drawn) | 88.9% (active)
CCc1c(C)nc(-n2nc(C)cc2NC(=O)c2ccccc2[N+](=O)[O-])[nH]c1=O | 81.9% (active)
CN(Cc1ccccc1)C(=O)c1ccc(Nc2nc(C(N)COCc3ccccc3)cs2)nc1 (stereo not drawn) | 97.6% (active)

SMILES | inhibition
CC1CCc2ccc(F)cc2N1S(=O)(=O)c1ccc(Cl)s1 (stereo not drawn) | 30.3% (inactive)
COc1ccc(CCCc2n[nH]c(=S)o2)cc1 | 99.7% (active)
Nc1ccc2oc(CCc3ccccc3)nc2c1 | 33% (inactive)
CCCCCCNC(=O)Nc1ccc(S(=O)(=O)Nc2ccc(CCNC[C@H](O)COc3ccc(O)cc3)cc2)cc1 | 18.9% (inactive)
Cc1cnc(C(=O)NC(C)c2ccccc2OC(C)C)cn1 (stereo not drawn) | -5.8% (inactive)
CC(C)c1nc2c(c(=O)c3ccccc3n2C)c(=O)n1Cc1ccccc1 | -29.9% (inactive)
CCOC(=O)CSc1ncnc2c1nnn2-c1ccc(OC)cc1 | 3.35% (inactive)
CCOC(C)c1nc(CSc2ncnc3c2cnn3C)cs1 (stereo not drawn) | 40% (inactive)
CCOC(=O)c1ccc(N=Cc2c(O)[nH]c(=O)[nH]c2=O)cc1 | 73.1% (active)
O=C(NCCOc1cccc(C(F)(F)F)c1)c1ccc(Cl)c([N+](=O)[O-])c1 | 54.2% (active)
C/C(=C\c1ccco1)CN1CCN(c2nc3cc(C)ccc3o2)CC1 | 94.4% (active)
FC(F)(F)CCc1ccnc(NCC2COc3ccccc3O2)n1 (stereo not drawn) | 24.3% (inactive)
CCCOC(=O)c1ccc(NCN2C(=O)c3ccccc3C2=O)cc1 | 93.9% (active)
C=CCNc1nc(NCCCN2CCCC2=O)c2sc(-c3ccccc3)cc2n1 | 24.9% (inactive)
Cc1cc(C(C)(C)C)cc(C)c1CCNS(=O)(=O)N(C)C | 27.1% (inactive)
O=C(O)c1cc(-c2cccc(F)c2)n2nc(-c3ccccc3)cc2n1 | 34.3% (inactive)
CC/C=C(/C)C(=O)Nc1ccc(-n2nccn2)cc1 | 96.5% (active)
COc1cccc(CN(C)Cc2nc(-c3cccs3)no2)c1 | 54.7% (active)
COC(=O)c1ccc(CN(Cc2ccc(C)s2)CC2CCCO2)o1 (stereo not drawn) | 73.4% (active)
CCC1CCC(=NNC(=O)c2ccc(COc3ccccc3)cc2)CC1 (stereo not drawn) | 97.1% (active)
O=c1c(Cl)c(Oc2ccccc2)cnn1Cc1ccccc1 | 24.6% (inactive)
Cc1ccc(OCc2cc(C(=O)N(C)Cc3csc(-c4ccccc4)n3)no2)cn1 | 73% (active)
O=C(NCCc1cccs1)C(=O)NCc1cccc(F)c1 | 45.4% (inactive)
O=C(Cc1cc(-c2ccc3c(c2)OCO3)on1)NCCC1=CCCCC1 | 41% (inactive)
COc1ccc(Nc2c([N+](=O)[O-])ccc3c2=NC2(CCCCC2)N=3)cc1 | 47.2% (inactive)
CC(C)N1C(=O)C(=NN2C(=O)CSC2=S)c2ccccc21 | -42.2% (inactive)

SMILES | inhibition
Cc1ccc(O)c(S(=O)(=O)N2CCCc3cc(F)c(F)cc32)c1 | 3.27% (inactive)
CCOC(=O)C(CC)Sc1ncnc2c1nnn2-c1ccc(F)cc1 (stereo not drawn) | 36.5% (inactive)
COc1cc(C=NN=c2sc3ccccc3n2C)cc(Br)c1O | 10.7% (inactive)
COc1ccc(NC(=O)Cc2ccccc2F)cc1Cl | 14.2% (inactive)
N#Cc1ccc(NC(=O)Cc2ccc(Cl)c(Cl)c2)cc1 | 17.6% (inactive)
Cc1ccc(C(=O)Nc2ccc(OCC#N)cc2)cc1C | 22% (inactive)
CCc1ccc(C(=O)Nc2ccc(Br)cc2)s1 | 73.9% (active)
N#Cc1ccc(NC(=O)Nc2ccccc2Br)c2n[nH]nc12 | 64.4% (active)
CN=c1scc(-c2ccc(OC(F)F)cc2)n1N=Cc1cccc(O)c1O | 98.9% (active)
Cc1ccc(CC(=O)C(C#N)c2nc3sc(C)c(C)c3c(=O)[nH]2)cc1 (stereo not drawn) | 37.3% (inactive)
COc1ccc(CCC(=O)NNc2cccc(Cl)c2)cc1Br | 98.9% (active)
O=c1ccc(-c2ccccc2)nn1Cc1cccc(Cl)c1 | 92.4% (active)
O=C(c1c(F)cccc1Cl)N1CCC(c2nc(-c3ccc(F)c(F)c3)no2)CC1 | 88.5% (active)
O=C(O)c1cc(-c2ccc(Cl)c(Cl)c2)ns1 | 90% (active)
FC(F)(F)c1ccc(Sc2ncccn2)nc1 | -12% (inactive)
O=S(=O)(Nc1ccc(F)c(F)c1F)c1ccc(Cl)cc1F | 79.2% (active)
Cc1ccc(NC(=O)NCCc2csc(C(C)C)n2)c(Cl)c1 | 25.8% (inactive)
CC(C)C(=O)N1CCC1(C)C(=O)Nc1ccc(-n2cccc2)cc1 (stereo not drawn) | 92.6% (active)
O=C(N=C1N=C2C=CC(Br)=CN2Cc2ccccc21)c1ccccn1 | 10.5% (inactive)
CC(=O)NCc1ccc(C(=O)Nc2ccc(Br)c(C)c2)cc1 | 93.7% (active)
CC(C)c1cc(C(=O)N2CCCC(C(=O)Nc3cccc(-c4ccc(F)cc4)c3)C2)on1 (stereo not drawn) | 83.1% (active)
O=S(=O)(Nc1ccc(Cl)cc1F)c1ccc(Br)cc1Cl | 71% (active)
COc1ccccc1CN(C(=O)Nc1ccccc1Cl)C1CC1 | 78.5% (active)
O=C(Nc1cccc(-c2cccc(Cl)c2)c1)C1CCN(Cc2ccncc2)CC1 | 92.8% (active)
CC1Cc2cc(-c3cc(CO)no3)ccc2O1 (stereo not drawn) | -11.9% (inactive)
